# In PubChem BioAssay AID1628 (Sanford-Burnham Center for Chemical Genomics, 2009):
# Among all 190,000 compounds or so, about 930 (0.49%) were called active. This is one part of the list. Entries with a potency or affinity are not part of this list. Unmarked numbers belong to inactive results.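 Rule for the calls: active = z-score of insulin promoter reporter brightness in nuclei below -3 at 5 µM, with at least 500 cells counted; inconclusive = wells with under 500 cells, flagged as toxic or sparse; inactive = the rest.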
# Experiment: insulin promoter down-regulators in MIN6 cells, imaging, high-content screening, mouse beta cells (AID 1628)
# Settings: MIN6 insulin promoter GFP reporter, at 5 µM, hits give low values
row,Structure (SMILES),z-score
1,O=C1N/C(=N/Nc2ccccc2)S/C1=C\c1ccccc1,3.19
2,CN(C)c1ccc(C(=O)c2ccc(N(C)C)c3ccccc23)cc1,-5.22 (active)
3,Cc1nc2ccc(S(=O)(=O)NC(C(=O)N3CCC(C)CC3)C(C)C)cc2s1 (centres undefined),-4.34 (active)
4,CCC(C)NS(=O)(=O)c1ccc(OCC(=O)N2CCC(C)CC2)cc1 (centres undefined),0.84
5,COc1ccc2cc3cc(C(=O)NCc4ccccn4)oc3nc2c1,3.32
6,O=C1c2cccnc2C(=O)N1Cc1ccco1,2.51
7,Cc1cccc(NC(=O)/C=C/c2ccc([N+](=O)[O-])s2)c1,9.92
8,CN1C(=S)N(c2cccnc2)C(=O)/C1=C\c1ccc(N(C)C)cc1,5.58
9,CC1CCc2nc3ccccc3c(C(=O)OCC(=O)N3CCc4ccccc43)c2C1 (centres undefined),-7.27 (active)
10,c1ccc2c(c1)[nH]c1c(N3CCC4(CC3)OCCO4)ncnc12,-4.74 (active)
11,CCOC(=O)c1ccc2c(c1)nc(C1CCN(S(=O)(=O)c3cccs3)CC1)n2CC,-4.13 (active)
12,C=CCNC(=O)C1CC2Cn3c(nc4cc5ccccc5cc43)C2N1C (centres undefined),4.44
13,Cc1ccc(NC(=O)N(Cc2ccc3c(c2)OCO3)Cc2cc3cc4c(cc3[nH]c2=O)OCCO4)cc1,-5.39 (active)
14,COc1ccc(-c2cnn3c4c(c(C)nc23)CCN4C2CCCC2)cc1OC,-4.71 (active)
15,CCC(=O)OCC(=O)c1c(N)n(Cc2ccccc2)c(=O)n(C)c1=O,3.29
16,COc1cccc(S(=O)(=O)NCc2ccc(C(=O)Nc3ccc(Cl)c(Cl)c3)cc2)c1,3.13
17,c1cncc(-c2nc(NCc3ccco3)c3ccccc3n2)c1,-3.11 (active)
18,Cc1cc(Cl)ccc1OCC(=O)OCC(=O)Nc1ccc(F)c([N+](=O)[O-])c1,-5.99 (active)
19,OC(COc1cccc2ccccc12)CN1CCN(c2ccccc2Cl)CC1 (centres undefined),3.51
20,CCCN1C(=O)/C(=C/c2c(NCCCOCC)nc3c(C)cccn3c2=O)SC1=S,5.71
21,O=[N+]([O-])c1ccc(C2=NN(c3ccccc3)C(c3ccco3)C2)cc1 (centres undefined),16.5
22,COc1ccc(C2C(C#N)=C(N)N(c3ncn[nH]3)C3=C2C(=O)CCC3)cc1 (centres undefined),1.75
23,Cc1cc(N2CCOCC2)nc2ccc(NC(=S)N3CCCCC3C)cc12 (centres undefined),1.7
24,CC12CCC(C/C1=N/O)C2(C)C (centres undefined),0.65
25,CCCCCCN1C=CC(=C/C=C(\C#N)C(=O)OCC)C=C1,16.6
26,Cc1ccc(Nc2nc(Cl)c(C=O)s2)cc1Cl,6.83
27,Cc1cc(N2CCCC2)ccc1/C=C1\NC(=S)N(C)C1=O,10.4
28,COc1ccc(Cl)cc1NC(=O)CN(C)C(=O)COc1ccccc1F,4.38
29,CCOC(=O)CC1C(=O)NCCN1c1nc2ccc(C)cn2c(=O)c1/C=C1\SC(=S)N(C(C)CC)C1=O (centres undefined),15.3
